According to publication PMC7862700, “An all-to-all approach to the identification of sequence-specific readers for epigenetic DNA modifications on cytosine”:

Tests used:
Experiment in all cases: DAPPL (digital affinity profiling via proximity ligation, sequencing); 10 mM Tris-HCl pH 7.5, 50 mM NaCl, 1 mM DTT, 4% glycerol, room temperature, 30 min; GST-TFs on glutathione beads, 16-mer random dsDNA library, 0.1% formaldehyde crosslink after washing; high values mean tight binding
FEV = biological target: T1, FEV (Homo sapiens, UniProt Q99581 1-238); conditions: protein: recombinant; tags: N-terminal GST; dsDNA, one strand shown
T1 sequence: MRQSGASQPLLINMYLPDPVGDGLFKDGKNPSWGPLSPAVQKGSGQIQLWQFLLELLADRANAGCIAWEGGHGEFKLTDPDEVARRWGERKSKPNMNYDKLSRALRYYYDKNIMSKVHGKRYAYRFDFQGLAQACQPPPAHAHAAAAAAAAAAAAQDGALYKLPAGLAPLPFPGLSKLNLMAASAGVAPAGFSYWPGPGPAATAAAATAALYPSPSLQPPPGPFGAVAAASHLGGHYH
In short: (§1)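 The binding signal reported is, for every hexamer, its read frequency for a factor over its read frequency for the tag-only sample. Reads came from pools of yeast-expressed, GST-fused human transcription factors on glutathione beads, barcoded with DNA and mixed with that sample, which were incubated with 200 nmole of a random double-stranded 16-mer DNA library in Tris/NaCl/DTT/glycerol buffer at room temperature for 30 min. After washing, the pools were crosslinked with 0.1% formaldehyde, proximity-ligated with BsaI/T4 ligase for 1 h at 37 °C, PCR-amplified and sequenced on an Illumina NextSeq500.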

ETV5 = ETV5 (Homo sapiens, UniProt P41161 1-510); conditions: protein: recombinant; tags: N-terminal GST; dsDNA, one strand shown
ETV5, sequence (P41161 whole entry): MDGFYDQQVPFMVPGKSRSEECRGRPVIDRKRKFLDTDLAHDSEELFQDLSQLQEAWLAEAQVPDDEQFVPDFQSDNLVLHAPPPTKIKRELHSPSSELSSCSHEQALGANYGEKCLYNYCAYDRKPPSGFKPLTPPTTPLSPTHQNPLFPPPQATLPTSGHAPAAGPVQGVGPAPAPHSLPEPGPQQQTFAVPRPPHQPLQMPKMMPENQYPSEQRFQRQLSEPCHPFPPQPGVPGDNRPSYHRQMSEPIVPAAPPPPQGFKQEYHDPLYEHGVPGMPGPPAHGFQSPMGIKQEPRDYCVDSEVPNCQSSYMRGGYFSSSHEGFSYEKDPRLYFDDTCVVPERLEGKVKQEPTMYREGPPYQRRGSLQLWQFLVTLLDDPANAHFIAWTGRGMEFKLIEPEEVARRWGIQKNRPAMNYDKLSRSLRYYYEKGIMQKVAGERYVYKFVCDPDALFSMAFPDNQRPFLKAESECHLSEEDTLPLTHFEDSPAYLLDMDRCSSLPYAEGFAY
In short: as §1

HSF1 = HSF1 (Homo sapiens, UniProt Q00613 1-529); conditions: protein: recombinant; tags: N-terminal GST; chain copies: 3; dsDNA, one strand shown
HSF1, sequence (Q00613 whole entry): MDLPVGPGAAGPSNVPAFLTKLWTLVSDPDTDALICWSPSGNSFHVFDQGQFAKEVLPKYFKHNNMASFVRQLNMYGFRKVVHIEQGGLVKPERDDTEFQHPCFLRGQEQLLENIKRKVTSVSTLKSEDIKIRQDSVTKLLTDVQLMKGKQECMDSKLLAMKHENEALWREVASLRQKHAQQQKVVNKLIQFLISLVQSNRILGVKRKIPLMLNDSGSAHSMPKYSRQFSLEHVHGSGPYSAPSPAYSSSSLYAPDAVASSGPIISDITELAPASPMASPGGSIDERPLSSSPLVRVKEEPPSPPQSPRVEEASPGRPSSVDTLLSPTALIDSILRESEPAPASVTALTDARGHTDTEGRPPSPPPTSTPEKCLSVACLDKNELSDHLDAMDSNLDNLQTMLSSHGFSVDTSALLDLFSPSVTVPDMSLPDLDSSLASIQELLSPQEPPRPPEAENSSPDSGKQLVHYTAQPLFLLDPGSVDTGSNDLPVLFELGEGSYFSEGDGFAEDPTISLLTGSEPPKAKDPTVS
In short: as §1

SPIC = biological target: T2, SPIC (Homo sapiens, UniProt Q8N5J4 1-248); conditions: protein: recombinant; tags: N-terminal GST; dsDNA, one strand shown
T2 sequence: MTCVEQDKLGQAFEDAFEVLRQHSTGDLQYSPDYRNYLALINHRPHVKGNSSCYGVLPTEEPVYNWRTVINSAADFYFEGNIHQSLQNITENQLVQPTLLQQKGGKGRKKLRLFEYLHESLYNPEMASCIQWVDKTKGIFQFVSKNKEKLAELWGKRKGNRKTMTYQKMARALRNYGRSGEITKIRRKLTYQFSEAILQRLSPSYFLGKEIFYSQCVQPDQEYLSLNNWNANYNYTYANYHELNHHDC
In short: as §1

ELF4 = ELF4 (Homo sapiens, UniProt Q99607 1-663); conditions: protein: recombinant; tags: N-terminal GST; dsDNA, one strand shown
ELF4, sequence (Q99607 whole entry): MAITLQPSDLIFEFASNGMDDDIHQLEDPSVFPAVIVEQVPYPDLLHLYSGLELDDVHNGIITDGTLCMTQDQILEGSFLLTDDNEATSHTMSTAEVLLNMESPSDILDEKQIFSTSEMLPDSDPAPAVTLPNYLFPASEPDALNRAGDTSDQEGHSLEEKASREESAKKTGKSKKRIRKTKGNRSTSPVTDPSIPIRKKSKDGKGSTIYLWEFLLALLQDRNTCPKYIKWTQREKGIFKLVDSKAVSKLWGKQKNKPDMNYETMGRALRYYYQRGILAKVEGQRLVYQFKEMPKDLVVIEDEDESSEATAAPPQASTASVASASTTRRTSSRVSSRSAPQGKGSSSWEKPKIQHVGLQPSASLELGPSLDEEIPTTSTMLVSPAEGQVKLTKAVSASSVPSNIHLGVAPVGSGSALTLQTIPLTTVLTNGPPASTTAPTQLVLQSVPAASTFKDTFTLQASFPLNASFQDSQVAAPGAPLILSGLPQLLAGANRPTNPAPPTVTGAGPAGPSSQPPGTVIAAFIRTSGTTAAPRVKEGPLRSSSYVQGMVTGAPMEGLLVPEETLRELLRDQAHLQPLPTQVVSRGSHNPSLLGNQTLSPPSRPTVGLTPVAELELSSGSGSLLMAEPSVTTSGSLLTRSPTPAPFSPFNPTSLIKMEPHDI
In short: as §1

ELK4 = biological target: T3, ELK4 (Homo sapiens, UniProt P28324-2 1-405); conditions: protein: recombinant; tags: N-terminal GST; dsDNA, one strand shown
T3 sequence: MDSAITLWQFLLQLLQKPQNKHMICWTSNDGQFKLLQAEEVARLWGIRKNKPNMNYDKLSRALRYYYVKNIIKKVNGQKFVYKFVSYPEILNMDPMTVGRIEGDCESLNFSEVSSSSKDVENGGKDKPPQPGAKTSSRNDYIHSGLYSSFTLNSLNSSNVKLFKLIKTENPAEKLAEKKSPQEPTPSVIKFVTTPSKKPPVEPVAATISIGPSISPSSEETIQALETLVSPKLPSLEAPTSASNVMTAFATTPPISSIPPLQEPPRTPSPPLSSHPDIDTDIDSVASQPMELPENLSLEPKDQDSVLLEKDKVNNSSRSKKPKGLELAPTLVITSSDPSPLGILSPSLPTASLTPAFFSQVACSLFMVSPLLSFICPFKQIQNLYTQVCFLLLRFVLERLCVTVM
In short: as §1

ETV2 = biological target: T4, ETV2 (Homo sapiens, UniProt O00321 1-342); conditions: protein: recombinant; tags: N-terminal GST; dsDNA, one strand shown
T4 sequence: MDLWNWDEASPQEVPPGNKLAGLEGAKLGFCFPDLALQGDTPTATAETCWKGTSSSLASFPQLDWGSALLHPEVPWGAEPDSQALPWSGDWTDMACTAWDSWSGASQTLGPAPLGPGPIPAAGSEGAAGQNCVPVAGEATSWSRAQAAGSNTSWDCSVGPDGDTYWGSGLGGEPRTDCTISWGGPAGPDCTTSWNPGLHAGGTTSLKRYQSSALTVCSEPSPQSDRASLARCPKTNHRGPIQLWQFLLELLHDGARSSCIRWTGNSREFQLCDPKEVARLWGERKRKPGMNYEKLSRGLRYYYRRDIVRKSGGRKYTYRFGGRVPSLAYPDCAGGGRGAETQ
In short: as §1

ELF3 = biological target: T5, ELF3 (Homo sapiens, UniProt P78545 1-371); conditions: protein: recombinant; tags: N-terminal GST; dsDNA, one strand shown
T5 sequence: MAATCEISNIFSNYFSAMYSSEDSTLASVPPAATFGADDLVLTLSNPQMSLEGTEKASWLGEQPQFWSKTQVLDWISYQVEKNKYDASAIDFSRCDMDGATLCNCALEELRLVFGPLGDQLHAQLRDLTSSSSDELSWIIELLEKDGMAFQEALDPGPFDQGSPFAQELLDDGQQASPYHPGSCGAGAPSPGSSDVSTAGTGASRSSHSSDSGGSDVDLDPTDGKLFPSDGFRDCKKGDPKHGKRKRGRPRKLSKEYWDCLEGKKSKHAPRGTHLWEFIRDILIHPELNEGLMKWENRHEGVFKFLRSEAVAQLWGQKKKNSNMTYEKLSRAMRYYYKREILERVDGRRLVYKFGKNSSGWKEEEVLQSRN
In short: as §1

ETV1 = ETV1 (Homo sapiens, UniProt P50549 1-477); conditions: protein: recombinant; tags: N-terminal GST; dsDNA, one strand shown
ETV1, sequence (P50549 whole entry): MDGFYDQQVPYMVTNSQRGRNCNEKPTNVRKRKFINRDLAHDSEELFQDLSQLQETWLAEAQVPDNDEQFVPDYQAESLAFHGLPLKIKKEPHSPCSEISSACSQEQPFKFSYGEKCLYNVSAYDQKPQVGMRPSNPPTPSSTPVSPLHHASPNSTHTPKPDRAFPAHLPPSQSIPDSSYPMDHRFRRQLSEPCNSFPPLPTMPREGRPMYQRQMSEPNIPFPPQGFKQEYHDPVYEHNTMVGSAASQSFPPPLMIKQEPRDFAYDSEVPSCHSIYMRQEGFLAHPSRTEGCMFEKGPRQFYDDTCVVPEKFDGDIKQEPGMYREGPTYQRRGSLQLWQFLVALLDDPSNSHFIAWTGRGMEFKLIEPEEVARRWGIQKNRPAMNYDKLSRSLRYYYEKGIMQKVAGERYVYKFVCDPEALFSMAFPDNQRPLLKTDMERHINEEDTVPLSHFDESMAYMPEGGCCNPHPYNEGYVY
In short: as §1

ERF = biological target: T6, ERF (Homo sapiens, UniProt P50548 1-548); conditions: protein: recombinant; tags: N-terminal GST; dsDNA, one strand shown
T6 sequence: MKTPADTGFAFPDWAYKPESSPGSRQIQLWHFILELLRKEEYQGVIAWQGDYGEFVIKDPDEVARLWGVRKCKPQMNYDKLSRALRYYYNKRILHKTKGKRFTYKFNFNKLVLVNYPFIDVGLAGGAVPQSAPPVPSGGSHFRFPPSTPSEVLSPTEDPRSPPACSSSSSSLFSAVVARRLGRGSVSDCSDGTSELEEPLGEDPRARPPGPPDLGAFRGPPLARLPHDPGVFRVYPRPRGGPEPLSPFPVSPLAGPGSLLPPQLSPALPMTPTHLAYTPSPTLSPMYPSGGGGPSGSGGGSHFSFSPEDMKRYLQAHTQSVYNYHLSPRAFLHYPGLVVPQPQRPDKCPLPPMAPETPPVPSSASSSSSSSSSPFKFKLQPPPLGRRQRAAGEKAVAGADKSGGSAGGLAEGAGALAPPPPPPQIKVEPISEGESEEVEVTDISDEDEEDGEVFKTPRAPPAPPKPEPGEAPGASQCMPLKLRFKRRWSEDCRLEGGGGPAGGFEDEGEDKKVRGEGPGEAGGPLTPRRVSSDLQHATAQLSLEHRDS
In short: as §1

ETV3L = biological target: T7, ETV3L (Homo sapiens, UniProt Q6ZN32 1-361); conditions: protein: recombinant; tags: N-terminal GST; dsDNA, one strand shown
T7 sequence: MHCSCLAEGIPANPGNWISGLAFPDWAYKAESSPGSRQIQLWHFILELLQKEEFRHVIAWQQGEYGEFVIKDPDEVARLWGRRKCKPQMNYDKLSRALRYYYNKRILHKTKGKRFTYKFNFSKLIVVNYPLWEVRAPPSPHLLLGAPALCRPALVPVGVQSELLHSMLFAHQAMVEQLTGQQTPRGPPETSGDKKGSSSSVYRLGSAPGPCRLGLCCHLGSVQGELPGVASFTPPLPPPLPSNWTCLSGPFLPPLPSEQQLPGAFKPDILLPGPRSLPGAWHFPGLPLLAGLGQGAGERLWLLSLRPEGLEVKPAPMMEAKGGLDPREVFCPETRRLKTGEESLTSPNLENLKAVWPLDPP
In short: as §1

ETS2 = biological target: T8, ETS2 (Homo sapiens, UniProt P15036 1-469); conditions: protein: recombinant; tags: N-terminal GST; dsDNA, one strand shown
T8 sequence: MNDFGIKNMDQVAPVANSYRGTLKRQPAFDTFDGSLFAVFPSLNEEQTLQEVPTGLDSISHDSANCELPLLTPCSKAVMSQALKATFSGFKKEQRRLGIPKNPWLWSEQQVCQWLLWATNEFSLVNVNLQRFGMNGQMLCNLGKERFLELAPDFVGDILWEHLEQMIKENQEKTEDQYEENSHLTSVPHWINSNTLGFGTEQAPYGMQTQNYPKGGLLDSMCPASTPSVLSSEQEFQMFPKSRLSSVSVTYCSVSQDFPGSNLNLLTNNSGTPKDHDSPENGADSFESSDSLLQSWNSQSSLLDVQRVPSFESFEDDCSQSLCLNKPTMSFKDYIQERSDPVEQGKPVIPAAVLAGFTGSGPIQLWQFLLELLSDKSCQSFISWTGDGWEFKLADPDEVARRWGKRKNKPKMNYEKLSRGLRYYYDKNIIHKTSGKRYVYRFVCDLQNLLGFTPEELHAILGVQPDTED
In short: as §1

SPDEF = biological target: T9, SPDEF (Homo sapiens, UniProt O95238 1-335); conditions: protein: recombinant; tags: N-terminal GST; dsDNA, one strand shown
T9 sequence: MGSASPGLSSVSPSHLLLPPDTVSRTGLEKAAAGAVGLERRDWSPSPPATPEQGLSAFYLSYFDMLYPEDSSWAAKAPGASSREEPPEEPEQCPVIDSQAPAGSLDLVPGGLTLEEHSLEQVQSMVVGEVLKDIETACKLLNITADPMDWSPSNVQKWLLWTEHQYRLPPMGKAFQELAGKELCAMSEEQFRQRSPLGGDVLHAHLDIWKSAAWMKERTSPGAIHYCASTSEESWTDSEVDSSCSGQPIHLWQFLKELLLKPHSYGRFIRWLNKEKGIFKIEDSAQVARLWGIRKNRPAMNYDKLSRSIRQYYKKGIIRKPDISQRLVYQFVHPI
In short: as §1

ETV7 = biological target: T10, ETV7 (Homo sapiens, UniProt Q9Y603 1-341); conditions: protein: recombinant; tags: N-terminal GST; dsDNA, one strand shown
T10 sequence: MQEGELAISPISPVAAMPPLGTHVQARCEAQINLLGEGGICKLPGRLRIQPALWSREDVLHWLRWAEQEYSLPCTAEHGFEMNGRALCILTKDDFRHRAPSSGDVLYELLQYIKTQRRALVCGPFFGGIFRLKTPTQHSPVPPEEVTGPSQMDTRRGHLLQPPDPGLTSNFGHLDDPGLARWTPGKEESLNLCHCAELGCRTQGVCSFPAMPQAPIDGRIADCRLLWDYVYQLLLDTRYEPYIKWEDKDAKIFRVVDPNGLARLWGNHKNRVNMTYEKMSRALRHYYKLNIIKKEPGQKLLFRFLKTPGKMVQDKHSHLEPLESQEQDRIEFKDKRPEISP
In short: as §1

ELF5 = biological target: T11, ELF5 (Homo sapiens, UniProt Q9UKW6-2 1-255); conditions: protein: recombinant; tags: N-terminal GST; dsDNA, one strand shown
T11 sequence: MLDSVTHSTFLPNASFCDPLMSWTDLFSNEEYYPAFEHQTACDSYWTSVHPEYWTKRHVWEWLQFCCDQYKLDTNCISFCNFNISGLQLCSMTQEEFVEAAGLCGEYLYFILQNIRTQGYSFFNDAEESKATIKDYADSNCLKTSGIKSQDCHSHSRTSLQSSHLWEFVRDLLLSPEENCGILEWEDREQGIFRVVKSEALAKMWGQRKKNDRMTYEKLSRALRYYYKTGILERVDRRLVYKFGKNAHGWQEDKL
In short: as §1

ETV3 = biological target: T12, ETV3 (Homo sapiens, UniProt P41162-2 1-143); conditions: protein: recombinant; tags: N-terminal GST; dsDNA, one strand shown
T12 sequence: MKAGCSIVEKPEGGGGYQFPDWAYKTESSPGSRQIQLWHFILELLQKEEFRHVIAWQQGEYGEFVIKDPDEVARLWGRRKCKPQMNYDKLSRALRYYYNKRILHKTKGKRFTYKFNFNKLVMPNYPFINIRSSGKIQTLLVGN
In short: as §1

ETV6 = ETV6 (Homo sapiens, UniProt P41212 1-452); conditions: protein: recombinant; tags: N-terminal GST; dsDNA, one strand shown
ETV6, sequence (P41212 whole entry): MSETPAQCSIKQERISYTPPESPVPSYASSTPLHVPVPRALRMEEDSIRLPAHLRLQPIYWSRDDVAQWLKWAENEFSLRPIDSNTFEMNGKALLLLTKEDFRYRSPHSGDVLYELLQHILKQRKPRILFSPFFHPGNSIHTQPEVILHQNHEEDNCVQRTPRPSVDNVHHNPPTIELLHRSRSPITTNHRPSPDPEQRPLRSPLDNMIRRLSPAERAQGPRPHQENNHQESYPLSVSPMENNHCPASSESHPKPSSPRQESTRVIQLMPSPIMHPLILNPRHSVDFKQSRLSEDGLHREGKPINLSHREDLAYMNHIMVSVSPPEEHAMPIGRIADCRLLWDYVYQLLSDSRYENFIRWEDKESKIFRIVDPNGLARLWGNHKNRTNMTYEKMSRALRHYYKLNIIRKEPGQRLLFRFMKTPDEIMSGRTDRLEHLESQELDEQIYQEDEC
In short: as §1

Sequence	binding signal (FEV)	binding signal (ETV5)	binding signal (HSF1)	binding signal (SPIC)	binding signal (ELF4)	binding signal (ELK4)	binding signal (ETV2)	binding signal (ELF3)	binding signal (ETV1)	binding signal (ERF)	binding signal (ETV3L)	binding signal (ETS2)	binding signal (SPDEF)	binding signal (ETV7)	binding signal (ELF5)	binding signal (ETV3)	binding signal (ETV6)
CCGGAA	8.09 fold enrichment (6-mer frequency, TF over GST control)	6.13 fold enrichment (6-mer frequency, TF over GST control)	1.68 fold enrichment (6-mer frequency, TF over GST control)	4.87 fold enrichment (6-mer frequency, TF over GST control)	4.92 fold enrichment (6-mer frequency, TF over GST control)	3.97 fold enrichment (6-mer frequency, TF over GST control)	5.1 fold enrichment (6-mer frequency, TF over GST control)	5.42 fold enrichment (6-mer frequency, TF over GST control)	6.04 fold enrichment (6-mer frequency, TF over GST control)	4.48 fold enrichment (6-mer frequency, TF over GST control)	5.28 fold enrichment (6-mer frequency, TF over GST control)	5.63 fold enrichment (6-mer frequency, TF over GST control)	6.22 fold enrichment (6-mer frequency, TF over GST control)	5.01 fold enrichment (6-mer frequency, TF over GST control)	6.42 fold enrichment (6-mer frequency, TF over GST control)	6.2 fold enrichment (6-mer frequency, TF over GST control)	6.11 fold enrichment (6-mer frequency, TF over GST control)
AGGAAA	1.5 fold enrichment (6-mer frequency, TF over GST control)	1.52 fold enrichment (6-mer frequency, TF over GST control)	1.15 fold enrichment (6-mer frequency, TF over GST control)	1.42 fold enrichment (6-mer frequency, TF over GST control)	1.35 fold enrichment (6-mer frequency, TF over GST control)	1.2 fold enrichment (6-mer frequency, TF over GST control)	1.41 fold enrichment (6-mer frequency, TF over GST control)	1.72 fold enrichment (6-mer frequency, TF over GST control)	1.46 fold enrichment (6-mer frequency, TF over GST control)	1.34 fold enrichment (6-mer frequency, TF over GST control)	1.37 fold enrichment (6-mer frequency, TF over GST control)	1.48 fold enrichment (6-mer frequency, TF over GST control)	1.31 fold enrichment (6-mer frequency, TF over GST control)	1.46 fold enrichment (6-mer frequency, TF over GST control)	2.19 fold enrichment (6-mer frequency, TF over GST control)	1.52 fold enrichment (6-mer frequency, TF over GST control)	1.75 fold enrichment (6-mer frequency, TF over GST control)
